In PubChem BioAssay (EPA / NIEHS):
Several values for one entry are separate records, joined by “and”; a condition that tells them apart may be missing. Identical values can stand only once. Inconclusive results are not listed. Where a structure was tested more than once in an assay, its records may differ in their call. Activity calls are given as the source filed them. How the source made its calls, unless noted: active means hit-call score of the fitted dose curve at least 0.9, where 1 is the maximum; inactive means score below 0.9.

Experiments:
[1] = read-out: Interleukin-8 (IL8), CXCL8 (gene 3576); test: BSK_3C_IL8: BioMAP Diversity Plus: 3C Assay for Interleukin-8 (IL8) Biomarker Activity (AID 2283020); details: primary human endothelial cells (HUVEC); actives raise or lower the signal
Procedure, shortened: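 HUVEC, 3C stimulation; 24 h compound exposure; IL-8 read by ELISA; gain or loss of signal fitted relative to DMSO control.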

[2] = read-out: Monokine induced gamma interferon (MIG), CXCL9 (gene 4283); test: BSK_3C_MIG: BioMAP Diversity Plus: 3C Assay for Monokine induced gamma interferon (MIG) Biomarker Activity (AID 2283021); details: primary human endothelial cells (HUVEC); actives raise or lower the signal;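 on AC50: MIG protein level measured by immunoassay in the treated endothelial cultures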
Procedure, shortened: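 HUVEC, 3C system; 24 h chemical exposure; MIG by ELISA; bidirectional fit vs DMSO baseline.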

[3] = molecular target: human Vitamin D Receptor (VDR), VDR (gene 7421) (UniProt P11473); test: ATG_VDR_TRANS: Attagene TRANS-FACTORIAL HepG2 Assay for human Vitamin D Receptor (VDR) (AID 2283022; active means hit-call score of the fitted dose curve at least 0.9, where 1 is the maximum)
Procedure, shortened: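 Multiplexed TRANS reporter in HepG2; 24 h treatment; reporter mRNA by RT-PCR plus capillary electrophoresis; upregulation scored relative to DMSO.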

[4] = BSK_3C_SRB: Viability Assessment in the BioMAP Diversity Plus: 3C Assay (AID 2283023); details: primary human endothelial cells (HUVEC);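 further: fitted both ways against DMSO so a hit may be signal rise or drop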
Procedure, shortened: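 Overt cytotoxicity is gauged in parallel confluent HUVEC cultures by SRB total-protein staining at the time of biomarker measurement, 24 h after dosing. Gain or loss of signal is fitted versus DMSO.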

[5] = read-out: Matrix Metallopeptidase 1 (MMP1), MMP1 (gene 4312); test: BSK_BE3C_MMP1: BioMAP Diversity Plus: BE3C Assay for Matrix Metallopeptidase 1 (MMP1) Biomarker Activity (AID 2283024); details: primary human bronchial epithelial cells; actives raise or lower the signal
Procedure, shortened: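 ELISA read-out of MMP1 in human lung bronchial epithelial primary cultures, 24 h post-dose; bidirectional curve fit vs DMSO baseline, gain or loss of signal scored.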

[6] = BSK_4H_SRB: Viability Assessment in the BioMAP Diversity Plus: 4H Assay (AID 2283027); details: primary human endothelial cells (HUVEC);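 further: cells exposed to compound for 24 h before staining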;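 on AC50: curves fitted both ways versus DMSO so AC50 may be loss or gain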
Procedure, shortened: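 Cytotoxicity readout: sulforhodamine B (0.1%) staining of total protein after 10% TCA fixation, measured at 560 nm in human umbilical vein endothelium at 24 h. DMSO set the baseline; fitting was bidirectional.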

[7] = BSK_BE3C_SRB: Viability Assessment in the BioMAP Diversity Plus: BE3C Assay (AID 2283028); details: primary human bronchial epithelial cells;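 further: measured 24 h after chemical dosing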;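 on AC50: fitted both ways so AC50 may mark signal gain or loss versus DMSO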
Procedure, shortened: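 SRB total-protein staining (0.1%, after TCA fixation) of chemically dosed human bronchial epithelial primary cells at 24 h; DMSO serves as the negative control for bidirectional curve fitting.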

[8] = read-out: Thrombomodulin, THBD (gene 7056); test: BSK_3C_Thrombomodulin: BioMAP Diversity Plus: 3C Assay for Thrombomodulin Biomarker Activity (AID 2283029); details: primary human endothelial cells (HUVEC); actives raise or lower the signal
Procedure, shortened: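 HUVEC, 3C conditions; compound 24 h; thrombomodulin by ELISA; bidirectional curve fit vs DMSO baseline; parallel SRB total-protein staining for cytotoxicity.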

[9] = read-out: Urokinase-type plasminogen activator receptor (uPAR), PLAUR (gene 5329); test: BSK_4H_uPAR: BioMAP Diversity Plus: 4H Assay for Urokinase-type plasminogen activator receptor (uPAR) Biomarker Activity (AID 2283030); details: primary human endothelial cells (HUVEC); actives raise or lower the signal
Procedure, shortened: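 Endpoint derived via bidirectional curve fitting against DMSO baseline; readout was ELISA detection of uPAR on umbilical vein endothelial cells at 24 h post-treatment, with SRB-stained parallel cultures assessing cytotoxicity.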

[10] = read-out: Vascular endothelial growth factor receptor 2 (Homo sapiens) (UniProt P35968); test: BSK_4H_VEGFRII: BioMAP Diversity Plus: 4H Assay for Vascular endothelial growth factor receptor 2 (VEGFR2) Biomarker Activity (AID 2283031); details: primary human endothelial cells (HUVEC); actives raise or lower the signal;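 on AC50: cell-surface VEGFR2 protein level quantified by ELISA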
Procedure, shortened: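 In this multiplexed HUVEC system, biomarker ELISA was performed after 24 h chemical exposure. Parallel SRB staining (TCA fixation, 560 nm) tracked cytotoxicity; DMSO served as baseline.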

[11] = read-out: Human Leukocyte Antigen - DR isotype (HLADR), HLA-DRA (gene 3122); test: BSK_BE3C_HLADR: BioMAP Diversity Plus: BE3C Assay for Human Leukocyte Antigen - DR isotype (HLADR) Biomarker Activity (AID 2283032); details: primary human bronchial epithelial cells; actives raise or lower the signal
Procedure, shortened: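 Primary human bronchial epithelial cells (BE3C); 24 h chemical exposure; HLA-DR by ELISA; bidirectional curve fit vs DMSO baseline.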

[12] = read-out: Vascular cell adhesion molecule 1 (VCAM1), VCAM1 (gene 7412); test: BSK_4H_VCAM1: BioMAP Diversity Plus: 4H Assay for Vascular cell adhesion molecule 1 (VCAM1) Biomarker Activity (AID 2283033); details: primary human endothelial cells (HUVEC); actives raise or lower the signal
Procedure, shortened: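 HUVEC, 24 h post-dose; VCAM-1 by ELISA. Bidirectional curve fit vs DMSO baseline. Parallel SRB total-protein stain (0.1% SRB after 10% TCA fixation, 560 nm) for cytotoxicity.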

[13] = read-out: Interferon-gamma inducible Protein 10 (IP10), CXCL10 (gene 3627); test: BSK_BE3C_IP10: BioMAP Diversity Plus: BE3C Assay for Interferon-gamma inducible Protein 10 (IP10) Biomarker Activity (AID 2283034); details: primary human bronchial epithelial cells; actives raise or lower the signal
Procedure, shortened: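 ELISA readout of IP-10 in BE3C system: primary human bronchial epithelial cells, 24 h post-dosing; bidirectional curve fit vs DMSO baseline.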

[14] = read-out: Monokine induced gamma interferon (MIG), CXCL9 (gene 4283); test: BSK_BE3C_MIG: BioMAP Diversity Plus: BE3C Assay for Monokine induced gamma interferon (MIG) Biomarker Activity (AID 2283035); details: primary human bronchial epithelial cells; actives raise or lower the signal
Procedure, shortened: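 hu bronchial epithelial 1° cells, 24 h cpd; MIG by ELISA; bidirectional fit, DMSO = baseline.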

[15] = read-out: Plasminogen activator inhibitor-1 (PAI1), SERPINE1 (gene 5054); test: BSK_BE3C_PAI1: BioMAP Diversity Plus: BE3C Assay for Plasminogen activator inhibitor-1 (PAI1) Biomarker Activity (AID 2283037); details: primary human bronchial epithelial cells; actives raise or lower the signal
Procedure, shortened: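 ELISA read-out of PAI-1 from human bronchial epithelial primary cells, 24 h post-dosing; bidirectional curve fit vs DMSO baseline, gain or loss of signal scored.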

[16] = read-out: urokinase plasminogen activator (uPA), PLAU (gene 5328); test: BSK_BE3C_uPA: BioMAP Diversity Plus: BE3C Assay for urokinase plasminogen activator (uPA) Biomarker Activity (AID 2283038); details: primary human bronchial epithelial cells; actives raise or lower the signal
Procedure, shortened: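 Using confluent primary human lung bronchial epithelial cultures, we dosed chemicals, waited 24 h, then ran a uPA ELISA, fitting bidirectionally against DMSO.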

[17] = read-out: Urokinase-type plasminogen activator receptor (uPAR), PLAUR (gene 5329); test: BSK_BE3C_uPAR: BioMAP Diversity Plus: BE3C Assay for Urokinase-type plasminogen activator receptor (uPAR) Biomarker Activity (AID 2283039); details: primary human bronchial epithelial cells; actives raise or lower the signal
Procedure, shortened: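 ELISA readout of uPAR on human lung primary bronchial epithelial cells, 24 h post-dosing. Bidirectional curve fit relative to DMSO vehicle baseline; gain or loss of signal both scored.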

[18] = BSK_3C_Vis: BioMAP Diversity Plus: 3C Assay for Morphology Visualization (AID 2283025); details: primary human endothelial cells (HUVEC);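 further: fitted both ways so gain or loss versus DMSO counts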
Procedure, shortened: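 HUVEC, 3C system; light microscopy of morphology at 24 h post-dose. Bidirectional fit vs DMSO baseline. Secondary readout, background-control function.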

[19] = read-out: Transforming growth factor beta 1 (TGFb1), TGFB1 (gene 7040); test: BSK_BE3C_TGFb1: BioMAP Diversity Plus: BE3C Assay for Transforming growth factor beta 1 (TGFb1) Biomarker Activity (AID 2283036;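 further: TGF-b1 protein level measured by ELISA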); details: primary human bronchial epithelial cells; actives raise or lower the signal
Procedure, shortened: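 Read-out: ELISA for TGF-b1 in primary human bronchial epithelial cultures, 24 h post-dose. Bidirectional curve fitting vs DMSO control; gain or loss of signal both scored.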

[20] = read-out: Pselectin, SELP (gene 6403); test: BSK_4H_Pselectin: BioMAP Diversity Plus: 4H Assay for Pselectin Biomarker Activity (AID 2283026); details: primary human endothelial cells (HUVEC); actives raise or lower the signal
Procedure, shortened: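 HUVEC, 24 h chemical exposure; P-selectin read by ELISA. Bidirectional curve fit vs DMSO baseline; gain or loss of signal scored.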

Measured: AC50

Chain of human Vitamin D Receptor (VDR), VDR (gene 7421) (P11473 whole entry, looked up): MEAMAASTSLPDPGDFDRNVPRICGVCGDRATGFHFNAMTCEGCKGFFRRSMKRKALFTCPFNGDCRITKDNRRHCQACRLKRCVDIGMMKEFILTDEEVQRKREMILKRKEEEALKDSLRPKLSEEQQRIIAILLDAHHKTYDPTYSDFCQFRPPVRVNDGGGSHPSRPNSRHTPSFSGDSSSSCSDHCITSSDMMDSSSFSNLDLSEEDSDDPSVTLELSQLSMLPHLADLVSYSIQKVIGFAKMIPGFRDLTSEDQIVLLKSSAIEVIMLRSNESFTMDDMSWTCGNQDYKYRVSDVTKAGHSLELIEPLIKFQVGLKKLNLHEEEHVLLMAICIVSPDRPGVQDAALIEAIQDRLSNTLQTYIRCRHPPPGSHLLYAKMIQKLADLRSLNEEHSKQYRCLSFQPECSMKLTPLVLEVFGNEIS

OCCCC(F)(F)C(F)(F)C(F)(F)C(F)(F)C(F)(F)C(F)(F)C(F)(F)C(F)(F)F
inactive: [3]
active: [1] 19.6 µM and 20.6 µM | [2] 50.9 µM and 52.6 µM | [4] 10.5 µM and 28.4 µM | [5] 7.11 µM and 55.2 µM | [6] 11.1 µM and 20.8 µM | [7] 51.9 µM and 48.7 µM | [8] 43.7 µM and 56.3 µM | [9] 31 µM and 43.6 µM | [10] 53.5 µM and 36.8 µM | [11] 44.6 µM and 49.9 µM | [12] 31.2 µM and 45.1 µM | [13] 32.3 µM and 37.7 µM | [14] 56.5 µM and 53.4 µM | [15] 37.8 µM and 30.3 µM | [16] 55.2 µM | [17] 49.4 µM and 54.6 µM

NC(O)(C(F)(F)F)C(F)(F)F
not listed: [14] | [18] | [19] | [20]
inactive: all other assays above

Cc1cnccn1
not listed: [3] | [14] | [20]
inactive: all other assays above

O=C=Nc1cccc2c(N=C=O)cccc12
not listed: [3]
inactive: all other assays above

O=C=NCc1cccc(CN=C=O)c1
not listed: [3] | [14]
inactive: all other assays above

NC(=O)C(F)(F)C(F)(F)C(F)(F)F
inactive: [1] | [2] | [3] | [4] | [5] | [6] | [7] | [8] | [9] | [10] | [11] | [12] | [13] | [14] | [15] | [16] | [17]
active: [8] 5.95 µM
